Experimental findings from PubChem BioAssay AID1220 (Sanford-Burnham Center for Chemical Genomics, 2008) are described below.

Out of some 190,000 compounds screened, about 1,300 (0.68%) were called active. Many of the other results were omitted from the sample, so actives are more common in it than they were. Values without a mark were called inactive. Cut-off read from the data, not from the text of the source: active = inhibition above about 50%; inactive = the rest.

A word on the inhibition: it is the change of the read-out against control, counted positive when it falls.

In this test the target is Mannose-6-phosphate isomerase (Homo sapiens) (UniProt P34949). Nature of the test: human PMI inhibitors, high substrate, primary screen, biochemical, fluorescence intensity, high mannose 6-phosphate (AID 1220). The following applies: recombinant PMI enzyme, coupled fluorescence intensity; at 20 µM; stronger effect = higher value.
Sequence of Mannose-6-phosphate isomerase (Homo sapiens) (P34949 whole entry, looked up): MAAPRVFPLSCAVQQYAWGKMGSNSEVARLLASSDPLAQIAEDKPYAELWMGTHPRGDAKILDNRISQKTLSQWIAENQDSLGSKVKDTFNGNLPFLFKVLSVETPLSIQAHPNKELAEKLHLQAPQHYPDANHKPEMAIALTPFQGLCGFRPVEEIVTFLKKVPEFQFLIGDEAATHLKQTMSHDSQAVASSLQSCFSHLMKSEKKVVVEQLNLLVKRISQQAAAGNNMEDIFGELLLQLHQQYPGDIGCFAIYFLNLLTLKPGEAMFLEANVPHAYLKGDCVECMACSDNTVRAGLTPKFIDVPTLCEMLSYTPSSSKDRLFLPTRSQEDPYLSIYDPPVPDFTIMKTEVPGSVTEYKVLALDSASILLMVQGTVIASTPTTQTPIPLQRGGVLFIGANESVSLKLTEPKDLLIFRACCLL
In the case of `Cc1ccc(C)c(NC(=O)CSc2n[nH]c(-c3ccncc3)n2)c1`, the inhibition was 4.4%.

For `CC(=O)c1cccc(N(C(=O)CNC(=O)c2ccco2)C(C(=O)NCc2ccco2)c2ccccc2)c1` (configuration not stated), the inhibition is -1.4%. In the case of `COC(=O)c1ccc(CSc2nnc(-c3ccc4c(c3)OCO4)n2-c2ccccc2)o1`, the inhibition was -8.3%.

Take `CCOc1ccccc1NS(=O)(=O)c1cn(C)nc1C`: the inhibition is -10.4%. As for `O=C(c1ccc(S(=O)(=O)N2CCCCC2)cc1)N1CCc2ccccc2C1`, the inhibition is 11.9%.

Regarding `CCCC(=O)Nc1cc(Cl)ccc1C`, the inhibition is -0.2%. Under `CCc1ccc(N2CC(C(=O)N/N=C/c3cc([N+](=O)[O-])ccc3O)CC2=O)cc1` (configuration not stated) stands -15.8%. Take `Cc1cccc2cc(CN(CCCN(C)C)C(=S)NCCc3ccccc3)c(=O)[nH]c12`: the inhibition was -1.6%. Under `CCOC(=O)/C(N=Nc1ccc(C(=O)O)cc1[N+](=O)[O-])=C(\C)O` stands -1.9%; under `CCOc1cc(NC(=S)Nc2cccc(OC)c2)c(OCC)cc1NC(=O)c1ccc(C)cc1`, 55.1% (active).

With `COc1ccc2cc3[n+](cc2c1OC)CCc1cc2c(cc1-3)OCO2`, the inhibition was 33.7%. With `COC(=O)c1oc2ccccc2c1NC(=O)CN1CCCC1`, the inhibition is 6.8%. Under `CCOc1cc(/C=C2\C(=O)N(Cc3ccco3)C(C)=C2C(=O)OC)ccc1O` stands 68.2% (active); under `COC(=O)c1c(C)nsc1NC(=O)Oc1ccccc1`, 50.4% (active).

As for `CCc1nnc(NC(=O)CSc2nnc(COc3ccc(C)cc3)n2-c2ccccc2)s1`, the inhibition is 8%. To `CCOCCNC(=O)c1ccc2c3c(cccc13)CC2` belongs -8.4%; to `O=C(NC1CCCCC1)C1CCN(S(=O)(=O)c2cccs2)CC1`, 5.6%.

Take `Cc1csc(/C(C#N)=N/O)n1`: the inhibition was 8.3%. In the case of `COc1nc(OC)nc(N2CCC(C(=O)NC3CCCCCC3)CC2)n1`, the inhibition was 1.4%. Under `CCC(C)(C)n1nnnc1C(c1cc2cc(C)ccc2[nH]c1=O)N1CCCc2ccccc21` (configuration not stated) stands 21.8%; under `CC(=O)Nc1ccccc1OCC(=O)c1cc(C)n(Cc2cccs2)c1C`, 17.5%; under `CCn1c2ccccc2c2cc(NC(=O)N3CCOCC3)ccc21`, 20%. To `O=S(=O)(Nc1nc2ccccc2nc1Cl)c1ccc(Cl)cc1` belongs -2.7%. On to `O=C(OCCOCCN=C1NS(=O)(=O)c2ccccc21)C1CC(=O)N(c2ccccc2)C1` (configuration not stated), for which the inhibition is -2.6%. Under `O=C1CN(C(=O)c2cc(Br)c(Br)s2)c2ccccc2N1` stands 61.5% (active); under `CC1SC(c2ccc(Cl)cc2)NC1=O` (configuration not stated), 7.4%. As for `COc1ccccc1-n1c(N)c(C(=O)NCC2CCCO2)c2nc3ccccc3nc21` (configuration not stated), the inhibition was -18.2%.

`O=C(Cn1cncn1)N/N=C/c1ccc(Cl)cc1`: the inhibition is -5%.

With `COc1cc(OC)c2c(O)c3c(c(-c4c5c(c(O)c6c(OC)cc(OC)cc46)CO[C@@H](C)[C@H]5O)c2c1)[C@H](O)[C@H](C)OC3`, the inhibition was 54.8% (active).

For the molecule `COc1ccc(/C=N/NC(=O)c2ccncc2)cc1[N+](=O)[O-]`, the inhibition was -13.2%. In the case of `CC1=C(C#N)C(=O)NC(=O)/C1=C\c1ccc(-c2ccc(C)cc2[N+](=O)[O-])o1`, the inhibition is 48.6%.

For `C=CCn1c(NC(=O)c2ccccc2Cl)c(C#N)c2nc3ccccc3nc21`, the inhibition was 54.5% (active).

Consider `CCCCC/C=N\NC(=O)Cc1ccc([N+](=O)[O-])cc1`, for which the inhibition was -6.9%. To `Cc1ccc(C2NC(=O)c3c(sc(C)c3C)N2)c(O)c1` (configuration not stated) belongs -21.9%; to `CC1Cc2cc(/C(O)=C3/C(=O)C(=O)N(CCCn4ccnc4)C3c3cccnc3)ccc2O1` (configuration not stated), 3.7%; to `Cc1ccc2[nH]c3c(c2c1)CCC3=O`, 15.5%. Take `Cc1ccccc1NC(=O)C1CCCN(S(=O)(=O)c2c(C)noc2C)C1` (configuration not stated): the inhibition was -2.1%. Under `Cc1cccc(/C=N\Nc2nnc(-c3ccccc3)c(=O)[nH]2)c1` stands 7.5%; under `Nc1c(C(=O)NCc2ccco2)c2nc3ccccc3nc2n1CCc1ccccc1`, 34.8%. Consider `CCOc1cc([C@@H]2C[C@H]3CN(c4ccccc4)C(=O)[C@]34CCCN24)ccc1OC`, for which the inhibition is 57.1% (active). As to `Oc1c(C(c2ccccn2)N2CCCCC2)cc(Cl)c2cccnc12` (configuration not stated), the inhibition was 32.5%. Under `COc1ccc(/C=C2\CC/C(=C\c3ccc(OC)c(OC)c3)C2=O)cc1OC` stands 20.6%; under `COc1ccc2c(c1)Cc1sc(NC(=O)c3ccccc3)nc1-2`, -13.1%; under `O=[N+]([O-])c1ccc(O)c(C=Nc2ccc3oc(Cc4ccc(Cl)cc4)nc3c2)c1`, 61.1% (active).

As for `CCCC(=O)NC(c1ccco1)c1c(O)ccc2ccccc12` (configuration not stated), the inhibition was 33.6%. To `Cc1ccnc(NC(c2cccnc2)c2ccc3cccnc3c2O)c1` (configuration not stated) belongs 18%; to `COc1cccc(C(=O)Nc2ccc3c(c2)C(=O)N(CCC(=O)O)C3=O)c1`, 3.7%. To `O=S(=O)(NC1CCCCC1Sc1ncccn1)c1ccc(Cl)cc1` (configuration not stated) belongs -26%. Under `Cc1nc2ccc(NC(=S)NCCCO)cc2nc1C` stands -2.9%; under `COc1ccc(C=Nc2cccc3ncccc23)cc1`, 63.3% (active); under `O=C1CNC(=S)N1c1nc(-c2ccccc2)cs1`, 0.9%. Regarding `Cc1ccccc1CSc1nc2c(c(=O)[nH]1)CCC2`, the inhibition was 6.8%. To `O=C(CSCc1nc2ccccc2[nH]1)Nc1ccc(Oc2ccccc2)cc1` belongs 10.1%; to `O=C1CN(CC(=O)N2CCCCC2)c2ccccc2O1`, 51.6% (active); to `COc1ccc(N=C2C(=O)Nc3ccccc32)cc1`, 43%. As to `CC(=O)Nc1c([N+](=O)[O-])cc2[nH]c(=O)[nH]c2c1[N+](=O)[O-]`, the inhibition is 56.9% (active). On to `COc1ccc(OC)c(NC(=S)N2CCC(C(O)(c3ccccc3)c3ccccc3)CC2)c1`, for which the inhibition was 17.9%. Under `Cc1ccc(CN2CCCNC2=O)cc1` stands -2.5%; under `CCN1/C(=N\N)c2cccc3cccc1c23`, -13%; under `CCC1(CC)C(=O)N=C2c3ccccc3C(=O)N21`, -2.6%. To `CC(=C/c1ccco1)/C=N/NC(=O)CSc1nnc(SCc2ccc(C)cc2)s1` belongs 49.4%; to `Nc1cc2c(cc1[N+](=O)[O-])OCCOCCOCCO2`, 19.7%; to `Cc1cc(S(=O)(=O)n2cnc3ccccc32)c(C)cc1Cl`, -20.1%. To `O=C(CN1N=C(c2ccccc2)CCC1=O)NCc1cccs1` belongs 6.5%; to `COc1cccc(-c2nnc(SCC(=O)Nc3cc(C)on3)n2C)c1`, -5.8%.

Turning to `O=C(O)C1=C[C@H](c2ccc(Br)cc2)C[C@H](OCCCCO)O1`, the inhibition was -7.2%. As to `CCN1C(=O)C(F)(CC)C(=O)c2ccccc21` (configuration not stated), the inhibition is 4.2%. As for `CCNC(=S)Nc1scc(-c2ccccc2)c1C(=O)OCC`, the inhibition was 52.2% (active). To `COc1ccccc1C(=O)NNC(=O)c1ccccc1F` belongs -3.9%; to `CCOC(=O)c1c(NCC2CCCO2)c2ccccc2[nH]c1=O` (configuration not stated), -10.2%; to `Cc1ccccc1N=Cc1cc2c(cc1O)OC(N)=C(C#N)C2c1ccccc1` (configuration not stated), 55% (active).

As to `CSc1ccc(C2NC(=O)c3c(sc4c3CCN(C)C4)N2)cc1` (configuration not stated), the inhibition is 17%. Under `Cc1cc(N2CCN(C)CC2)nc2ccc(NC(=S)N3CCCCC3)cc12` stands 53.5% (active); under `O=C(c1sc2ccccc2c1Cl)N(Cc1ccccc1Cl)C1CCS(=O)(=O)C1` (configuration not stated), 1.4%.

Consider `Cc1[nH]c(=S)[nH]c(=O)c1CCCO`, for which the inhibition is 5.3%.

Turning to `COC(=O)C1=C(C)OC(N)=C(C#N)C1c1ccco1` (configuration not stated), the inhibition is 2.9%.

Consider `Cc1cccc(N2CCC(N3CCN(C4CCCCC4)C(CCO)C3)CC2)c1C` (configuration not stated), for which the inhibition is 22.8%. To `Cc1cc2ccccc2n1CCNC(=O)C(C)Oc1ccccc1` (configuration not stated) belongs 5.6%; to `COc1ccc(NC(=S)N2CCC(C(O)(c3ccccc3)c3ccccc3)CC2)cc1`, 7%; to `Cc1cc(C)n(CCN(C)c2nc3nonc3nc2NC2CC2)n1`, 14.8%. Under `COc1ccc(CCC(=O)N2CC(C)OC(C)C2)cc1` (configuration not stated) stands 5.2%; under `C/C(=C\C(=S)Nc1ccccc1)Nc1ccc2ccccc2c1`, 60% (active).

On to `CCOc1cc(Cl)c(NC(C)=O)cc1OCC`, for which the inhibition was -3.5%. Under `CCOC(=O)Nc1cc(OC)c(OC)cc1Cc1nccc2cc(OC)c(OC)cc12` stands -1.9%; under `CCC(C)C(NC(=O)c1ccc(Cl)cc1Cl)C(=O)O` (configuration not stated), 1.7%.

Regarding `OCCn1c(CSc2nc3ccccc3n2CCO)nc2ccccc21`, the inhibition is 3%. Regarding `Cc1cc(NC(=O)COc2ccccc2C)no1`, the inhibition was -5.2%.

With `c1ccc(COc2cccc(CNCc3ccccn3)c2)cc1`, the inhibition was -10.4%. Turning to `Cc1c(C(=O)Oc2cccc3cccnc23)oc2ccccc12`, the inhibition is 50% (active).

In the case of `COc1ccccc1OCc1ccc(C(=O)NCc2cccnc2)o1`, the inhibition is 6.8%. Turning to `Nc1nc2nccc(-c3ccccn3)n2n1`, the inhibition was 4.4%. To `Cc1cc([N+](=O)[O-])cc2c1NC(=O)C2(O)N1CCOCC1` (configuration not stated) belongs 16.7%; to `CO/N=C/CC(=O)c1cnc(-c2ccccc2)s1`, 57.6% (active).

With `Cc1ccc(O)c(N=Cc2sc3ccccc3c2Cl)c1`, the inhibition was 19.3%. To `COc1ccc2c(c1)O[C@H](c1ccc3c(c1)OCO3)[C@@H](O)C2=O` belongs -2.7%. To `Cc1cccc(C)c1N(CC(=O)N1CCN(c2ccccc2F)CC1)S(C)(=O)=O` belongs 1.2%.

`CCCCn1c(NC(=O)c2ccccc2Cl)c(C#N)c2nc3ccccc3nc21`: the inhibition is 53.7% (active).

Turning to `O=C(c1ccccc1F)N1CCN(c2ccc([N+](=O)[O-])c3ncccc23)CC1`, the inhibition was 38.3%. To `CCOC(=O)c1c(N)c(C#N)cn1-c1ccccc1` belongs 10%. To `COc1ccccc1-n1c(C)c2c(OC)cccc(=O)c2c1C` belongs 54.7% (active); to `Cc1cc(=O)oc(C)c1C(=O)OCC(=O)c1ccc(Cl)c(Cl)c1`, 3.4%.

For the molecule `COC(=O)Cc1sc(-c2ccccn2)nc1-c1ccccc1`, the inhibition is 21.2%. Turning to `COc1ccc(C(=O)NCCSc2ccccc2)cc1`, the inhibition is 7.1%. Under `CC(=O)C1=C(C)OC(N)=C(C#N)C1c1cccc([N+](=O)[O-])c1` (configuration not stated) stands 56.7% (active).

For `Oc1ccc(CN2CCN(c3ccccc3)CC2)c2cccnc12`, the inhibition was 50.5% (active).

In the case of `O=C(NNc1cc(N2CCOCC2)nc(N2CCOCC2)n1)c1ccc(Cl)c(Cl)c1`, the inhibition is 48.8%. To `CCc1ccccc1N1CSC2=C(C#N)C(c3cc(OC)c(OC)cc3OC)CC(=O)N2C1` (configuration not stated) belongs 9%.
